The supplement of paper PMC13380429

Assays:
[1] = system: Vero E6 infected with SARS-CoV-2; assay: morphology score (similarity to uninfected cells); higher = more like uninfected cells; conditions: 24 h
[2] = system: Vero E6 infected with SARS-CoV-2; assay: SARS-CoV-2 infection rate relative to infected DMSO; higher = more infection, active = 60 or less; conditions: 24 h

| Compound | morphology score [1] | SARS-CoV-2 infection rate [2] |
| --- | --- | --- |
| Clc1ccc(-c2nc3sccn3c2/C=N/OCc2ccc(Cl)c(Cl)c2)cc1 (10 µM) | 0.00562 | 107% (inactive) |
| N=C(NCCCCCCNC(=N)NC(=N)Nc1ccc(Cl)cc1)NC(=N)Nc1ccc(Cl)cc1 [chlorhexidine] (0.833333 µM) | 0.277 | 58% (active) |
| N#Cc1ccc(Cn2cncc2CN2CCN(c3cccc(Cl)c3)C(=O)C2)cc1 (10 µM) | 0.276 | 95% (inactive) |
| CCCC(=O)O[C@]1(C(=O)COC(C)=O)CC[C@H]2[C@@H]3C[C@H](F)C4=CC(=O)C=C[C@]4(C)[C@@]3(F)[C@@H](O)C[C@@]21C [difluprednate] (10 µM) | 0.215 | 100% (inactive) |
| CCN(CC)C(=O)Nc1ccc(OCC(O)CNC(C)(C)C)c(C(C)=O)c1 (stereo not given) [celiprolol] (10 µM) | 0.118 | 96.5% (inactive) |
| O=C(NCCN1CCC2(CC1)C(=O)NCN2c1cccc(F)c1)c1ccc2ccccc2c1 (10 µM) | 0.766 | 26% (active) |
| Nc1ccc(C(=O)O)c(O)c1 [aminosalicylate] (10 µM) | -0.137 | 106% (inactive) |
| CC1=NN(c2ccc(C)c(C)c2)C(=O)/C1=N\Nc1cccc(-c2cccc(C(=O)O)c2)c1O [eltrombopag] (10 µM) | 0.143 | 99% (inactive) |
| O=c1cc(-c2ccccc2)oc2cc(O)c(O)c(O)c12 [baicalein] (10 µM) | 0.196 | 85% (inactive) |
| NS(=O)(=O)c1cc2c(cc1Cl)NC(CC1CCCC1)NS2(=O)=O (stereo not given) [cyclopenthiazide] (10 µM) | 0.129 | 100% (inactive) |
| CC(=O)N1N=C(c2ccc(N)cc2)c2cc3c(cc2C[C@H]1C)OCO3 [talampanel] (10 µM) | -0.0668 | 104% (inactive) |
| Cc1ccc(O)c(N=Nc2ccccc2)n1 (10 µM) | 0.26 | 81% (inactive) |
| CCCCC(CC)CNC(=N)NC(=N)NCCCCCCNC(=N)NC(=N)NCC(CC)CCCC (stereo not given) [alexidine] (0.833333 µM) | -0.0694 | 104% (inactive) |
| Cc1ccc(/C=C2/C(=O)C3(C)CCC2C3(C)C)cc1 (stereo not given) [3-(4-methylbenzylidene)camphor] (10 µM) | -0.0397 | 114% (inactive) |
| Cc1ccc2cc(-c3c(C)ccc(C(=O)c4c(-c5ccccc5)n(C)n(-c5ccccc5)c4=O)c3N)ccc2n1 (10 µM) | 0.0631 | 76% (inactive) |
| O=c1[nH]cnc2c1cnn2[C@@H]1O[C@H](CO)[C@@H](O)[C@H]1O [allopurinol-riboside] (10 µM) | 0.0253 | 109% (inactive) |
| CC(NCCC(c1ccccc1)c1ccccc1)c1ccccc1 (stereo not given) [fendiline] (10 µM) | 0.771 | 44% (active) |
| O=C1C(O)=C(O)C(=O)C(O)=C1O [tetroquinone] (10 µM) | 0.0422 | 106% (inactive) |
| N#Cc1c(-c2ccccc2)cc(-c2cc(Br)ccc2O)[nH]c1=O (10 µM) | 0.048 | 110% (inactive) |
| NC(=O)N1c2ccccc2C=Cc2ccccc21 [carbamazepine] (10 µM) | -0.0216 | 108% (inactive) |

| Compound | morphology score [1] | SARS-CoV-2 infection rate [2] |
| --- | --- | --- |
| Cc1ccc2nc(N)[nH]c(=O)c2c1Sc1ccncc1 [nolatrexed] (10 µM) | -0.166 | 108% (inactive) |
| COc1ccc(-c2sc(NC(=O)C(C)(C)C)nc2C)cc1S(=O)(=O)Nc1ccc(O)cc1 [PI4KIII-beta-inhibitor-1] (10 µM) | 0.325 | 66% (inactive) |
| O=[N+]([O-])c1cc(Cl)ccc1S(=O)(=O)N1CCN(Cc2ccccc2)CC1 (10 µM) | -0.0654 | 112% (inactive) |
| C=C[C@@](C)(/C=C/c1ccc(O)cc1)CCC=C(C)C [bakuchiol] (10 µM) | -0.328 | 114% (inactive) |
| Cc1c(NC(=O)OC[C@@H]2COCCN2)cn2ncnc(Nc3ccc4c(cnn4Cc4cccc(F)c4)c3)c12 (0.833333 µM) | -0.105 | 102% (inactive) |
| COc1ccc(-c2cc(=O)c3c(O)c(OC)c(O)cc3o2)cc1OC [eupatilin] (10 µM) | -0.0115 | 109% (inactive) |
| CCN(CC)C(=O)N[C@H]1C=C2c3cccc4[nH]cc(c34)C[C@H]2N(C)C1 [lisuride] (10 µM) | -0.111 | 110% (inactive) |
| Nc1nc(NC2CC2)c2ncn([C@H]3C=C[C@@H](CO)C3)c2n1 (10 µM) | 0.0446 | 102% (inactive) |
| CN1C(=O)N(c2cc(Cl)cc(Cl)c2)C(=O)[C@@]1(C)Cc1ccc(Br)cc1 (10 µM) | 0.25 | 96.5% (inactive) |
| O=C1CCc2ccc(OCCCCN3CCN(c4cccc(Cl)c4Cl)CC3)cc2N1 [aripiprazole] (10 µM) | -0.0119 | 103% (inactive) |
| O=C(Oc1ccc([N+](=O)[O-])cc1)N1CCC(C(O)(c2ccc3c(c2)OCO3)c2ccc3c(c2)OCO3)CC1 (10 µM) | 0.0091 | 103% (inactive) |
| Nc1n[nH]c2nnc(-c3c(-c4ccccc4)nn4ccccc34)cc12 (10 µM) | 0.264 | 103% (inactive) |
| CC[C@H]1OC(=O)C[C@@H](O)[C@H](C)[C@@H](O[C@@H]2O[C@H](C)C[C@H](N(C)C)[C@H]2O)[C@@H](CC=O)C[C@@H](C)C(=O)/C=C/[C@]2(C)O[C@H]2[C@@H]1C [rosamicin] (10 µM) | 0.129 | 96% (inactive) |
| CN(C)CCCN1c2ccccc2Sc2ccc(Cl)cc21 [chlorpromazine] (0.833333 µM) | 0.071 | 98.5% (inactive) |
| COc1ccc(Cn2ccc3ccc(C(=O)NO)cc32)cc1 (0.833333 µM) | 0.108 | 111% (inactive) |
| CCCn1c(=O)c2[nH]c(-c3cnn(Cc4cccc(C(F)(F)F)c4)c3)nc2n(CC)c1=O (10 µM) | 0.163 | 103% (inactive) |
| N[C@@H]1CONC1=O [cycloserine-(D)] (10 µM) | 0.0631 | 92.5% (inactive) |
| N[C@]1(C(=O)O)CC[C@@H](C(=O)O)C1 (10 µM) | 0.188 | 82% (inactive) |
| N#Cc1ccncn1 [4-pyrimidinecarbonitrile] (10 µM) | 0.0783 | 97% (inactive) |
| CCCN(CC1CC1)c1nc(C)nc(Nc2c(Cl)cc(Cl)cc2Cl)c1Cl (10 µM) | 0.143 | 102% (inactive) |

| Compound | morphology score [1] | SARS-CoV-2 infection rate [2] |
| --- | --- | --- |
| CCn1cc(C(=O)O)c(=O)c2cc(F)c(N3CCNCC3)cc21 [norfloxacin] (10 µM) | 0.204 | 86% (inactive) |
| CC(C)NC[C@@H](C(=O)N1CCN(c2ncnc3c2[C@H](C)C[C@H]3O)CC1)c1ccc(Cl)cc1 (10 µM) | 0.0963 | 96% (inactive) |
| C=CC(=O)Nc1cccc(Nc2nc(Nc3ccc(NC4CN(CCF)C4)cc3OC)ncc2C(F)(F)F)c1 (0.833333 µM) | -0.356 | 118% (inactive) |
| CCOP(=S)(OCC)Oc1cc(C)nc(C(C)C)n1 [dimpylate] (10 µM) | -0.0379 | 116% (inactive) |
| N[C@@H](Cc1ccc(O)cc1)C(=O)O [plovamer-acetate] (10 µM) | 0.0812 | 108% (inactive) |
| NS(=O)(=O)c1ccc2c(c1)C1C=CCC1C(c1ccc(Br)cc1)N2 (stereo not given) (10 µM) | -0.0557 | 95% (inactive) |
| O=C(CCCCCCCn1cc(-c2cccnc2)nn1)Nc1ccccc1-c1ccccc1 (0.833333 µM) | -0.143 | 114% (inactive) |
| COC(=O)N[C@H](C(=O)N[C@@H](Cc1ccccc1)[C@@H](O)CN(Cc1ccc(-c2ccccn2)cc1)NC(=O)[C@@H](NC(=O)OC)C(C)(C)C)C(C)(C)C [atazanavir] (10 µM) | 0.129 | 112% (inactive) |
| CC(=O)[C@H]1CC[C@H]2[C@@H]3C[C@H](C)C4=CC(=O)CC[C@]4(C)[C@H]3[C@@H](O)C[C@]12C [medrysone] (10 µM) | 0.0629 | 106% (inactive) |
| C=C1C(=O)[C@]23[C@H](O)[C@H]1CC[C@H]2[C@@]12CO[C@]3(O)[C@@H](O)[C@@H]1C(C)(C)CC[C@@H]2O [Oridonin (Isodonol)] (0.833333 µM) | 0.108 | 97% (inactive) |
| CCN(CC)CCOc1ccc2c(c1)C(=O)c1cc(OCCN(CC)CC)ccc1-2 [tilorone] (0.833333 µM) | 0.187 | 105% (inactive) |
| CN1CCC(=C2c3ccccc3C=Cc3ccccc32)CC1 [cyproheptadine] (0.833333 µM) | 0.0226 | 102% (inactive) |
| N=C(N)NCCC[C@H](NC(=O)c1sccc1NS(=O)(=O)c1cccc2nsnc12)C(=O)O (10 µM) | 0.0108 | 108% (inactive) |
| Cc1sc(C)c(C(=O)NC2(c3ccc(C(=O)O)cc3)CC2)c1Cc1ccc(C(F)(F)F)cc1 (10 µM) | 0.187 | 108% (inactive) |
| C1=Cc2cccc(OCC3CNCCO3)c2C1 (stereo not given) [indeloxazine] (10 µM) | -0.319 | 106% (inactive) |
| CCCCN(CCCC)CC(O)c1cc(Cl)cc2c1-c1ccc(Cl)cc1/C2=C/c1ccc(Cl)cc1 (stereo not given) [lumefantrine] (10 µM) | 0.15 | 91.5% (inactive) |
| CSc1cc2c(cc1C(F)(F)F)N(C(=O)Nc1cccnc1)CC2 (10 µM) | -0.166 | 112% (inactive) |
| CC(=O)OCC(=O)[C@@]1(O)[C@@H](C)C[C@H]2[C@@H]3CCC4=CC(=O)C=C[C@]4(C)[C@@]3(F)[C@@H](O)C[C@@]21C [betamethasone-acetate] (10 µM) | -0.021 | 114% (inactive) |
| O=c1[nH]c2ccccc2n1C1CCN(CCCC(c2ccc(F)cc2)c2ccc(F)cc2)CC1 [pimozide] (10 µM) | 0.48 | 66.5% (inactive) |
| CN(C(=O)/C=C/c1ccoc1)[C@@H]1CC[C@@]2(O)[C@H]3Cc4ccc(O)c5c4[C@@]2(CCN3CC2CC2)[C@H]1O5 [nalfurafine] (10 µM) | -0.0681 | 108% (inactive) |
